Tau fibril ThT – tau fibrillization inhibition (ThT binding); P10636; recombinant tau K18 P301L, heparin-induced fibrillization, ThT fluorescence; Potency, µM (series often up to 57.4 µM), for inactives: at the top dose activity, negative = inhibition, actives largely listed as inhibitors; actives 2.1% (n = 270,000); AID 1460; note: potency is the fitted concentration of half-maximal effect; % is set by controls: 0 for no effect and ±100 for the full control effect; nearly all actives have a fitted effect of over 55% in size
Target sequence (P10636 561-689 P618L limits assumed): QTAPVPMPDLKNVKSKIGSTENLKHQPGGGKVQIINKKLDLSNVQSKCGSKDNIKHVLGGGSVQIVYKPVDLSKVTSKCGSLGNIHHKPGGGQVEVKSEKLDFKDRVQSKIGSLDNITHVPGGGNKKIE
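In this qHTS, human K18 P301L tau is incubated with compound and heparin for 6 hr at 37 C, and Thioflavin T fluorescence then reports fibril load.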
LMNA splice mod – LMNA splicing modulation. actives 0.01% (n = 200,000). HeLa LMNA splicing GFP/RFP minigene ratio, 48 h. Potency, µM (top dose mostly 46.1 µM), inactives show top-dose ratio change, negative = inhibition, actives largely listed as inhibitors. AID 1487; active = well fitted inhibition curve with a large enough effect in the signal ratio, with a control signal flat, not every such curve was filed as active; inconclusive = small, poorly fitted or top-dose-only effect, or effect the other way, or a change in a side signal; the % refers to the signal ratio; note: potency is the fitted concentration of half-maximal effect; % is set by controls: 0 for no effect and ±100 for the full control effect
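S3 HeLa cells stably expressing lamin A-EGFP splicing minigene plus DsRed2, 600 cells/well, 48 h compound exposure at 37C. Laser-scanning cytometry; analysed as GFP (500-530 nm)/RFP (575-640 nm) total intensity ratio; 0.5% DMSO vehicle.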
Tau fluor cs – counter-screen for tau fibril formation inhibitors. tau K18 P301L (four-repeat tau fragment) Alexa594 fluorescence, heparin fibrillization. Potency, µM (highest dose often 57.7 µM), for inactives: top-dose activity change, negative = decrease. actives 0.93% (n = 280,000); note: potency is the fitted concentration of half-maximal effect; % is set by controls: 0 for no effect and ±100 for the full control effect; nearly all actives have a fitted effect of over 55% in size
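Human K18 P301L tau (15 uM unlabeled plus 0.24 uM Alexa 594-labeled, final) in 100 mM sodium acetate pH 7 was mixed with compound and 20 uM heparin and incubated 6 hr at 37 C.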
CBFb RUNX1 block – inhibitors of human CBF-beta and RUNX1 interaction. Q01196+Q13951. AlphaScreen CBFb-His/RUNX1-biotin binding, biochemical. Potency, µM (series often up to 59.8 µM), for the others: at the top dose activity, negative = inhibition, usual class: inhibitors. 230,000 tested, under 10 active. AID 1477; note: % of control where 0% means no effect
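His-tagged CBF-beta and biotinylated RUNX1 (30 nM each) were premixed 20 min at room temperature, exposed to compound for 15 min, then given nickel-chelate and streptavidin AlphaScreen beads (50 ng each). After 90 min, AlphaScreen signal was read.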
Tau FP inhib – tau fibrillization inhibition (FP); K18 P301L tau heparin fibrillization, Alexa594 FP, 6 h; AID 1468; actives 0.39% (n = 280,000); Potency, µM (series often up to 57.7 µM), without a hit: at the top dose activity, negative = inhibition, usual class: inhibitors; note: potency is the fitted concentration of half-maximal effect; % is set by controls: 0 for no effect and ±100 for the full control effect; nearly all actives have a fitted effect of over 55% in size
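Read-out: fluorescence polarization of Alexa 594-labeled tau (0.24 uM), 555 nm excitation, 632 nm emission. Mixtures held 15 uM unlabeled K18 P301L, compound and 20 uM heparin, pH 7 acetate buffer, incubated 6 hr at 37 C.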
JMJD2E inh – JMJD2E (human) inhibition. Potency, µM (series often up to 57.1 µM), inactives show top-dose activity change, negative = inhibition, most hits filed as inhibitors. actives 1.6% (n = 230,000). AID 2147. B2RXH2. JMJD2E catalytic domain, FDH-coupled NADH fluorescence (FDH is formaldehyde dehydrogenase);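 note: potency is the fitted concentration of half-maximal effect; 0% = wells with enzyme and -100% = buffer wells without enzyme; nearly all actives have a fitted effect of over 50% in size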
Target sequence (B2RXH2 1-337 limits assumed): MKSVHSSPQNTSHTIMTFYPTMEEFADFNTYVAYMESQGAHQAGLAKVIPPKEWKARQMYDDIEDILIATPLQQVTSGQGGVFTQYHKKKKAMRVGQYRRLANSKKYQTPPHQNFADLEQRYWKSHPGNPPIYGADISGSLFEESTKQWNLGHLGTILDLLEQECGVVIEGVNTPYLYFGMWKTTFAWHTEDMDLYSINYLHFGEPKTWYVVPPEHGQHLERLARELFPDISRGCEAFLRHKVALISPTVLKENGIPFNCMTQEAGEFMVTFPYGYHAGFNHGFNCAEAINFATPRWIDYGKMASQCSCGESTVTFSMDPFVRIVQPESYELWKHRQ
An asterisk follows results filed as active; ? = inconclusive; . = no result given; ! = repeats disagree; [ ] = dose if it differs, or a comment. A selection: hits, their analogues and other compounds. The true share with any hit is near 3.2%. Unless noted, calls come from the whole dose curve; as a rule, active = well fitted curve in the direction sought with a large enough effect; inconclusive = small, poorly fitted or top-dose-only effect, or another doubt; inactive = no such curve, though single readings can be large; an effect the other way counts as inactive or inconclusive.

SMILES | Tau fibril ThT | LMNA splice mod | Tau fluor cs | CBFb RUNX1 block | Tau FP inhib | JMJD2E inh
COc1ccc(-c2[nH]ncc2-c2nc(C)cs2)c(O)c1 | -5% | ? | -10% | 8% | 0% | -4%
Cc1ccccc1C(=O)N1CCN(c2ccc(NC(=O)c3ccc4c(c3)OCO4)cc2)CC1 | 13µM* | ? | ? | 3% | 7% | ?
CCCCC(CC)C(=O)Nc1ccc(Nc2ccccc2)cc1 (centres undefined) | ? | -22% | 10µM*[quencher] | -5% | 0% | -5%
Nc1[nH][nH]c(=O)c1N=Nc1cccc(Cl)c1 | ? | 15%[46 µM] | ? | ? | 6% | 15%
Cc1ccc(S(=O)(=O)N[C@H]2COC(=O)CC=C[C@@H](C)[C@H]3C=C[C@H](O)[C@@H](COC(=O)CC=C[C@H]2C)O3)cc1 | -2%[11.5 µM] | . | 2%[11.6 µM] | 26%[13.1 µM] | -3%[11.6 µM] | .
Cc1cccc(Nc2nc(-c3ccc4c(c3)OCCO4)cs2)c1 | 7.1µM* | -7% | 13µM*[quencher] | -10% | 4% | -9%
S=C(c1ccc(-c2ccc(Br)cc2)o1)N1CCOCC1 | . | . | -25% | ? | -5% | 0%
O=C1c2ccc(O)c(O)c2C(=O)c2c(O)ccc(O)c21 | 1.4µM* | . | 2.5µM*[quencher] | . | 13µM* | 3.5µM*
N#Cc1ccc(NC(=O)Nc2ccc(Oc3ccc(NC(=O)Nc4ccc(C#N)cc4)cc3)cc2)cc1 | ? | ? | 7.9µM*[quencher] | 4% | ? | ?
O=[N+]([O-])c1ccc(/C=N/Nc2nc(N3CCCC3)nc(N3CCCC3)n2)o1 | 18µM* | 28% | -21% | -19% | -6% | ?
Cn1c(N=NC(=O)c2ccccc2)c(O)c2ccccc21 | 13µM* | ? | ? | ? | -9% | 7%
CC1OC(OCC2OC(Oc3c(-c4ccc(O)c(O)c4)oc4cc(O)cc(O)c4c3=O)C(O)C(O)C2O)C(O)C(O)C1O (centres undefined) | ? | . | -17% | 8%[21.7 µM] | -14% | 11µM*
CN(C)/C=C/c1oc2ccc(O)cc2c1[N+](=O)[O-] | 11µM* | . | -13% | -26% | 5% | -2%
CCN(C(=S)Nc1cccnc1)c1ccccc1 | -8% | . | -8% | 6% | -3% | ?
CCOc1ccc(-c2[nH]ncc2-c2ccc(OC)c(OC)c2)c(O)c1 | 9% | ? | 1% | 6% | 1% | 11%
Cc1ccc2c(c1)c(CC(NC(=O)c1ccccc1Oc1ccccc1)C(=O)O)cn2C(=O)OCc1ccccc1 (centres undefined) | . | . | . | 4% | . | .
CCOC(=O)c1c(C)sc(-c2c(-c3ccc(OC)c(F)c3)[nH]c3c2c(=O)[nH]c(=O)n3C)c1O | ? | -6%[46 µM] | 13µM*[quencher] | . | 13% | .
CCOc1ccc(-c2n[nH]c(C)c2Oc2ccc(OC)cc2)c(O)c1 | -19% | -1% | 14µM*[quencher] | -9% | ? | ?
O=C(O)CCCNc1cc(N2CCC3(CC2)OCCO3)c2noc3c2c1C(=O)c1ccccc1-3 | 25µM* | 8% | ? | . | ? | ?
COC(=O)c1c(SCC(=O)Nc2ccccc2OC)[nH]c2ccccc2c1=O | 14µM* | . | ? | . | 4% | .
Nc1ccccc1Nc1cc(-c2cccc(Cl)c2)nn1-c1ccccc1 | ? | ? | 13µM*[quencher] | -24% | ? | ?
Clc1ccc(-c2cnn3c(-c4ccncc4)ccnc23)cc1 | 2.5µM* | ? | 1% | -11% | 2% | -1%
Cc1ccnc(NC(c2cc(C)ccc2O)c2ccc3cccnc3c2O)c1 (centres undefined) | 16µM* | . | ? | . | -11% | .
COc1ccc(Cn2c(O)c(C=Nc3ccc(O)cc3)c3ccccc3c2=O)cc1 | ? | ? | 4.5µM*[quencher] | -22% | ? | -11%
CSc1ccc(C2C(C#N)=C(N)N(c3ccccc3)C3=C2C(=O)CCC3)cc1 (centres undefined) | ? | 12% | -21% | -23% | -4% | ?
SMILES | Tau fibril ThT | LMNA splice mod | Tau fluor cs | CBFb RUNX1 block | Tau FP inhib | JMJD2E inh
COc1ccc(Cl)cc1Nc1nc(-c2sc(NC(=O)CC(C)C)nc2C)cs1 | ? | -2% | ? | ? | 9% | ?
Cc1ccccc1-c1cc2nc(-c3ccc([N+](=O)[O-])cc3)cc(=O)n2[nH]1 | ? | 2%[46 µM] | -24% | 11% | 7% | -2%
COc1ccc(-c2ccc(C3C(C#N)=C(N)Oc4n[nH]c(C)c43)o2)cc1 (centres undefined) | 4.5µM* | ? | ? | -9% | -1% | -15%
O=C(O)c1ccc(N/N=C/c2ccc3nccnc3c2)cc1 | 3.5µM* | . | -19% | -3% | -4% | -4%
O=C(CSc1nnc(-c2cccs2)o1)Oc1ccc(Cl)cc1 | -10% | . | 1% | . | -3% | .
O=C(NCCc1csc(-c2cccnc2)n1)c1cccc(C(F)(F)F)c1 | 0% | 5%[46 µM] | 0% | . | -6% | .
COc1cccc(CNC(=O)CN(C)S(=O)(=O)c2ccc3[nH]c4c(c3c2)CCCC4)c1 | -4% | -7%[46 µM] | ? | . | ? | .
Oc1ccc(NC(=S)N=Nc2c(O)[nH]c3ccc(Br)cc23)cc1 | 5µM* | . | 16µM*[quencher] | ? | -2% | 20%
Cc1ccc(C(=O)N/N=C(/CC(=O)c2cccs2)C(F)(F)F)cc1 | ? | ? | -17% | -9% | 9% | -9%
CCCCC/C=C\C\C=C/C=C/C=C/[C@@H](SCC(NC(=O)CCC(N)C(=O)O)C(=O)NCC(=O)O)[C@@H](O)CCCC(=O)O (some centres undefined) | -8% | . | 0% | 18% | 5% | -4%
Cc1ccc(C(=O)Nc2ccc3oc(-c4ccccc4C)nc3c2)cc1 | ? | 9%[46 µM] | -23% | . | ? | .

Screening results deposited in PubChem BioAssay by National Center for Advancing Translational Sciences (NCATS).
